# Bioassay records deposited in PubChem by National Center for Advancing Translational Sciences (NCATS).
# Pol eta inh-1: DNA polymerase eta (human) inhibition; 390,000 tested, 1.2% active; Q9Y253; recombinant Pol eta, fluorescent DNA replication assay; Potency, µM (series often up to 114 µM), without a hit: at the top dose activity change, negative = inhibition, hits mostly inhibitors; note: potency is the fitted concentration of half-maximal effect; % is set by controls: 0 for no effect and ±100 for the full control effect
#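 Fluorescent replication assay: 50 nM final substrate added after a 15 min room-temperature compound preincubation with 10 nM enzyme. Signal taken at 0 min and again at 10 min.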
# Pol kappa inh-1: blocks human DNA polymerase kappa activity | Q9UBT6 | purified Pol kappa, fluorescent DNA synthesis assay, 10 min | Potency, µM (series often up to 107 µM), inactives show at the highest dose activity, negative = inhibition, most hits filed as inhibitors | 400,000 tested, 0.53% active | AID 588579; note: potency is the fitted concentration of half-maximal effect; % is set by controls: 0 for no effect and ±100 for the full control effect
# Target sequence (Q9UBT6 whole entry, looked up): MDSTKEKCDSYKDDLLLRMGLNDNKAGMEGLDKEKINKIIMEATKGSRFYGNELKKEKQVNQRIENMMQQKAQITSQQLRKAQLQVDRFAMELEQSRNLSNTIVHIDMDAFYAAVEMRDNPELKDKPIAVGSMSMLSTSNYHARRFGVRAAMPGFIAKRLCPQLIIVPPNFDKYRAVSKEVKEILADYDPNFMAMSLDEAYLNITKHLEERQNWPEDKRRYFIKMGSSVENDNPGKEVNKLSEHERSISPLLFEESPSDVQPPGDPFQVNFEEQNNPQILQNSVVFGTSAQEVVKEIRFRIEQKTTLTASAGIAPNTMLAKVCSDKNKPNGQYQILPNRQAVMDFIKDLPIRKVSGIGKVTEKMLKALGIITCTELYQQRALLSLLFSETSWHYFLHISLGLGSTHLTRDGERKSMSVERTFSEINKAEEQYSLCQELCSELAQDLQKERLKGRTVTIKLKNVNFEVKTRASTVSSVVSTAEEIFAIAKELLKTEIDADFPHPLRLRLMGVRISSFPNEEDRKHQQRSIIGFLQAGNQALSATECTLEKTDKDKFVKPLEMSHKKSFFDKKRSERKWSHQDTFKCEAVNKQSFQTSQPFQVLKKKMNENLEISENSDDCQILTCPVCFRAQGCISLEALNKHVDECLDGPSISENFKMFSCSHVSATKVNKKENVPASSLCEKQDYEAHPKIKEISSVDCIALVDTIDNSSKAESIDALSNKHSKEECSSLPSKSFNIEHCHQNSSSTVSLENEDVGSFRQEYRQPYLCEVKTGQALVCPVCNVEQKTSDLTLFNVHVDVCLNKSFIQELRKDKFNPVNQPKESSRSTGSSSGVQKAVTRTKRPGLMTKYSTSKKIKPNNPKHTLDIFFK
#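 Pol kappa 10 nM + cpd, 15 min RT; start w/ substrate 50 nM final; fluorescence kinetic read, 0 and 10 min. Neg ctrl: buffer, no enzyme.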
# POLB inh: blocks human DNA polymerase beta activity. P06746. Pol beta primer extension/strand displacement, fluorescence kinetic. Potency, µM (titrated, usually from 114 µM), inactives show at the top dose activity change, negative = inhibition, usual class: inhibitors. 340,000 tested, 1.3% active; note: potency is the fitted concentration of half-maximal effect; % is set by controls: 0 for no effect and ±100 for the full control effect
#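 Human Pol beta at 10 nM; strand-displacement substrate 50 nM final. Compound exposure 15 min at room temperature before start, reaction 10 min at room temperature.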
# Pol iota inh: blocks human DNA polymerase iota activity; Q9UNA4; Pol iota fluorescent replication assay, 10 min; Potency, µM (doses to about 115 µM), without a hit: at the highest dose activity, negative = inhibition, actives largely listed as inhibitors; 390,000 tested, 1% active; note: potency is the fitted concentration of half-maximal effect
#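 Fluorescent replication assay read twice, at 0 min and 10 min after adding 50 nM (final) substrate. Enzyme (10 nM) and compounds were first incubated 15 min at room temperature; enzyme-free buffer wells were negative controls.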
# L3MBTL1 inh: inhibitors of human L3MBTL1; AlphaScreen L3MBTL1–H3K9me1 peptide binding; Potency, µM (highest dose often 57.1 µM), for inactives: at the top dose activity, negative = inhibition, hits mostly inhibitors; Q9Y468; 230,000 tested, 0.66% active; note: potency is the fitted concentration of half-maximal effect; % is set by controls: 0 for no effect and ±100 for the full control effect; nearly all actives have a fitted effect of over 60% in size
#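 Read-out is AlphaScreen signal from streptavidin donor and nickel chelate acceptor beads (10 ug/mL final each) bridging L3MBTL1 (50 nM) and biotinylated K9-monomethylated H3(1-15) peptide (75 nM), after 30 min compound exposure at room temperature.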
# WRN helicase inh: blocks human WRN helicase | Q14191 | WRN helicase unwinding, fluorescent forked duplex, kinetic | Potency, µM (titrated, usually from 114 µM), without a hit: at the top dose activity change, negative = inhibition, hits mostly inhibitors | 360,000 tested, 0.46% active | AID 651768; note: potency is the fitted concentration of half-maximal effect; % is set by controls: 0 for no effect and ±100 for the full control effect; nearly all actives have a fitted effect of over 55% in size
#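 Fluorescence dequenching readout, ex 525 nm/em 598 nm, kinetic mode: forked duplex DNA (100 nM final) with adjacent fluorophore and quencher unwound by WRN (20 nM final) with 2 mM ATP. Compound preincubation 15 min, room temperature.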
# PGK validate: TbPGK inhibition, hit validation | 500 tested, 79% active | TbPGK coupled GAPDH assay, Kinase-Glo luminescence | shares compounds with Pol kappa inh-1 | Potency, µM (series often up to 57.5 µM), inactives show at the top dose activity change, negative = inhibition, usual class: inhibitors; note: potency is the fitted concentration of half-maximal effect; % is set by controls: 0 for no effect and ±100 for the full control effect; nearly all actives have a fitted effect of over 65% in size
# POLI cherry-pick: Confirm cherry-picked inhibitors of human polymerase iota; Pol iota primer extension, TAMRA/BHQ fluorescence; Potency, µM, actives largely listed as inhibitors; 1,500 tested, 77% active; shares compounds with Pol kappa inh-1; note: potency is the fitted concentration of half-maximal effect
# GALK confirm: galactokinase (human) inhibition, confirmation | shares compounds with Pol eta inh-1 | purified GALK, Kinase-Glo ATP depletion luminescence | Potency, µM (highest dose often 115 µM), for inactives: top-dose activity, negative = inhibition, hits mostly inhibitors | 150 tested, 70% active | AID 2015
# Redox cycling: redox cycling activity in phenol red-HRP assay. shares compounds with Pol eta inh-1. Phenol red-HRP H2O2 redox cycling, absorbance 600 nm. Potency, µM (series often up to 115 µM), without a hit: top-dose activity change, negative = H2O2 signal, usual class: inhibitors. 150 tested, 40% active. AID 2035
# HEK293 viability: counter-screen for GALK inhibitors: HEK293 cell cytotoxicity; AID 2547; Potency, µM (top dose mostly 46.1 µM), for the others: at the top dose activity change, negative = cytotoxicity, hits mostly inhibitors; HEK-293 viability, ATP luminescence (CellTiter-Glo), 24/48 h; 170 tested, 10% active; shares compounds with Pol eta inh-1; note: potency is the fitted concentration of half-maximal effect; % is set by controls: 0 for no effect and ±100 for the full control effect
# Pol kappa inh-2: Pol kappa (human) inhibition, cherry-pick confirmation | shares compounds with Pol eta inh-1 | purified Pol-kappa, fluorescent strand-displacement substrate | Potency, µM, hits mostly inhibitors | 920 tested, 76% active; note: potency is the fitted concentration of half-maximal effect
# Pol eta inh-2: Pol eta (human) inhibition, cherry-pick confirmation; Pol eta primer extension, TAMRA/BHQ fluorescence, 10 min; Potency, µM, most hits filed as inhibitors; 2,600 tested, 64% active; shares compounds with Pol eta inh-1; AID 720502; note: potency is the fitted concentration of half-maximal effect
# An asterisk follows results filed as active; ? = inconclusive; nt = no result given; [ ] = another dose, or the depositor's remark. Rows were chosen to be rich in hits. Some 2.5% of all compounds tested hit in one or more screens of this group. Calls come from the whole dose curve; as a rule, active = well fitted curve in the direction sought with a large enough effect; inconclusive = small, poorly fitted or top-dose-only effect, or another doubt; inactive = no such curve, though single readings can be large; an effect the other way counts as inactive or inconclusive.
SMILES,Pol eta inh-1,Pol kappa inh-1,POLB inh,Pol iota inh,L3MBTL1 inh,WRN helicase inh,POLI cherry-pick,Pol eta inh-2,others
Cc1noc(C)c1S(=O)(=O)Nc1ccc(C(=O)Nc2ccc(OC(F)(F)F)cc2)cc1,-17%,4%,33%,11%,nt,-3%[57.1 µM],nt,nt,GALK confirm=33µM*;Redox cycling=1%;HEK293 viability=?
Cc1ccc(S(=O)(=O)NC(=O)Cn2nnc(-c3ccccc3)c2COc2ccc3ccccc3c2)cc1,nt,nt,nt,nt,nt,-15%,nt,nt,
O=C(O)c1ccc(NS(=O)(=O)c2ccc3c(c2)C2C=CCC2C(c2ccccc2F)N3)cc1 (stereo not given),10µM*,35µM*,?,?,7.9µM*,35µM*,38*,19*,
CN(C)/C=C/C=C1C(=O)CCCC1=O,10µM*,79µM*,20µM*,1.1µM*,28µM*,?,67*,38*,
COCCCNc1c2c3c(cccc3[nH]c1=O)C(=O)c1ccccc1-2,?,?,25µM*,?,nt,28µM*,?,?,Pol kappa inh-2=?
CCN(CC)c1ccc2nc3ccc(N)cc3[n+](-c3ccccc3)c2c1,?,22µM*,nt,79µM*,?,4.7µM*,19*,76*,PGK validate=13µM*;Pol kappa inh-2=47*
CN1CCN(C(=O)C2=C[C@H](c3ccc(Br)cc3)C[C@H](OCCCCO)O2)CC1,-22%,8%,6%,59%,3%,4%,nt,nt,
COc1ccc(-c2noc(N3CCC(C(=O)N4CCN(c5cccc(OC)c5)CC4)CC3)n2)cc1,5%,0%[60.1 µM],20%,-11%,nt,nt,nt,nt,
COCCN=c1scc(-c2ccccc2)n1/N=C/c1c[nH]c2ccccc12,-8%,-15%,14%,-7%,?,-12%,nt,nt,
CC1=NOC(=O)/C1=C\c1ccc(-c2ccccc2Br)o1,20µM*,?,22µM*,?,nt,56µM*,75*,48*,
O=C1C(Cc2ccccc2)S/C(=N/N=C/c2ccco2)N1c1ccccc1 (stereo not given),?,-4%,-20%,0%,-6%,-6%,nt,nt,
C[C@H](CO)N1C[C@H](C)[C@@H](CN(C)S(=O)(=O)c2ccc(-n3cccn3)cc2)OCc2cn(nn2)CCCC1=O,1%,nt,nt,nt,nt,15%,nt,nt,
NS(=O)(=O)c1ccc(CCNC(=O)CCS(=O)(=O)c2ccc(Br)cc2)cc1,20µM*,-2%,28µM*,2%,nt,?,38*,43*,
Cc1nn(C)c2c1c(C(F)(F)F)cc(=O)n2Cc1ccc(Br)cc1F,-25%,-20%,-7%,6%,nt,nt,nt,nt,
CC[C@]12c3[nH]c4ccc(Cl)cc4c3CCN1C(=O)[C@@H](CC(=O)NCc1cccc(C(F)(F)F)c1)C[C@@H]2C(=O)N1CCN(C(=O)c2ccco2)CC1,-15%,-7%,nt,-11%,-22%,-8%,nt,nt,
CCCc1nnc(NC(=O)CCC(=O)NC2CCCCC2)s1,-18%,2%,3%,25%,nt,-6%,nt,nt,
CCN(CC)C1=N/C(=C\c2ccco2)C(=O)N1c1ccccc1,-4%,-12%,-10%,-26%,-13%,-13%[57.1 µM],nt,nt,
Cc1ccc(C(=O)O)cc1-c1ccc(/C=C2\SC(=O)N(CC(=O)Nc3ccccc3)C2=O)o1,18µM*,?,?,?,?,?,42*,48*,
CCOc1ccc(-c2c(C(=O)N/N=C/c3cccnc3)nnn2-c2nonc2N)cc1,?,?,?,22µM*,nt,7%,?,nt,
C/C=C/C=C/C(=O)[C@@H]1[C@@H]([C@]2(C)OC(=O)C(C)=C2O)[C@H]2/C(=C(O)/C=C/C=C/C)C(=O)[C@]1(C)C(=O)C2(C)O (stereo not given in full),2.5µM*,8.9µM*,-20%,2.8µM*,nt,?,12*,4.3*,
CCCOc1ccc(C2=CSC3=NCCN23)cc1[N+](=O)[O-],-5%,-5%,2%,9%,nt,21%,nt,nt,
O=C(COc1ccc(/C=N/NC(=O)c2ccccc2O)cc1)Nc1ccccc1,?,?,18µM*,?,-21%,-36%,nt,nt,PGK validate=15µM*;Pol kappa inh-2=47*
O=C1C=CC(=O)c2c(O)c(N3CCN(CCO)CC3)c(Cl)c(O)c21,1.8µM*,22µM*,nt,5.6µM*,nt,32µM*,3.4*,17*,Pol kappa inh-2=17*
CCOCCCNC(=O)c1ccc(OC)cc1,13%,3%,16%,3%,nt,6%,nt,nt,
O=C(CSc1nc2ccccc2c(=O)[nH]1)c1ccc(O)c(O)c1,2.5µM*,20µM*,20µM*,13µM*,-5%[11.4 µM],14µM*,?,30*,PGK validate=?;Pol kappa inh-2=19*
C=C(C)Cn1c(SCC(=O)N/N=C/c2c(O)ccc3ccccc23)nc2ccccc2c1=O,-12%,-5%,9%,-17%,-10%,-4%,nt,nt,
C[C@@H]1c2cccc(O)c2C(O)=C2C(=O)[C@@]3(O)C(O)=C(C(N)=O)C(=O)[C@@H](N(C)C)[C@@H]3[C@@H](O)[C@@H]21,nt,2%[19.4 µM],nt,nt,nt,nt,nt,nt,
CCc1cc(=O)oc2cc(OCC(=O)N3CCC(C(N)=O)CC3)ccc12,-20%,-16%,66%,60%,8%,1%,nt,nt,
COc1ccc(Oc2c(OC)cc(NCc3ccc(CN)cc3)c3ncccc23)cc1,3.2µM*,nt,nt,nt,nt,-30%[11.6 µM],7.5*,15*,Pol kappa inh-2=3*
Cc1cc(C)c2nc(-c3ccccn3)cc(C(=O)Nc3cc(C)on3)c2c1,?,-2%,-18%,?,-3%,-24%[57.1 µM],nt,nt,
